Source: PubChem BioAssay (National Center for Advancing Translational Sciences (NCATS))
Compounds with a hit are over-represented: about 10% of the library has one in this group of screens.
BAZ2B inh: qHTS Assay for Inhibitors of BAZ2B. Potency, µM (doses to about 114 µM), for inactives: at the top dose activity change, negative = inhibition, usual class: inhibitors. AID 504333, 2011. 360,000 compounds, 4.4% hits. AlphaScreen BAZ2B-H3K14Ac peptide displacement; note: potency is the fitted concentration of half-maximal effect; % is set by controls: 0 for no effect and ±100 for the full control effect; nearly all actives have a fitted effect of over 60% in size
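Compounds, titrated to a top concentration of 110 uM, were incubated 30 min at room temperature with preformed BAZ2B/acetyl-K14 H3 peptide complex (50 nM each). Proximity signal was measured by AlphaScreen after 20 min with beads.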
CtBP-E1A blk: qHTS Assay for Inhibitors of the CtBP/E1A Interaction; CtBP / adenovirus E1A interaction (AlphaScreen); AlphaScreen GST-E1A/His-CtBP binding, 1536-well; stronger effect = lower value; activity change, % (test concentration not listed); 340,000 compounds, 0.49% hits; AID 651724, 2012; in the data active = activity change below about -65%; inconclusive = mostly about -30% to -63%; note: % is set by controls: 0 for no effect and ±100 for the full control effect
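GST-E1A and His-tagged CtBP (125 nM each as 5X stock) were preincubated with pin-transferred compound for 2 h at 37 °C in the dark, then glutathione donor and nickel acceptor beads were added for 1 h before AlphaScreen reading.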
G9a block: qHTS Assay for Inhibitors of Histone Lysine Methyltransferase G9a; G9a H3K9 monomethylation, AlphaScreen, 2 h; Histone-lysine N-methyltransferase EHMT2 (Homo sapiens), Q96KQ7; AID 504332, 2011; Potency, µM (titrated, usually from 102 µM), for inactives: top-dose activity, negative = inhibition, most hits filed as inhibitors; 350,000 compounds, 8.8% hits; note: potency is the fitted concentration of half-maximal effect; % is set by controls: 0 for no effect and ±100 for the full control effect; nearly all actives have a fitted effect of over 75% in size
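Quantitative HTS format: methyltransferase activity on a biotin-tagged H3K9 peptide is measured by AlphaScreen, using a rabbit anti-monomethyl-H3K9 antibody with streptavidin donor and anti-IgG acceptor beads. Final levels are 20 nM enzyme, 500 nM peptide, 20 uM SAM; 2 h RT.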
JMJD2A Tudor inh: qHTS Assay for Inhibitors of JMJD2A-Tudor Domain; 390,000 compounds, 4.4% hits; Lysine-specific demethylase 4A (Homo sapiens), O75164; Potency, µM (series often up to 114 µM), inactives show at the highest dose activity change, negative = inhibition, actives largely listed as inhibitors; AlphaScreen JMJD2A-Tudor / H3K4me3 peptide binding; note: potency is the fitted concentration of half-maximal effect; % is set by controls: 0 for no effect and ±100 for the full control effect; nearly all actives have a fitted effect of over 50% in size
Six1-Eya2 blk: qHTS Assay for Inhibitors of the Six1/Eya2 Interaction; activity change, % (test concentration not listed); AlphaScreen GST-Six1/His-Eya2 binding, biochemical; stronger effect = lower value; Homeobox protein SIX1 (Homo sapiens) + Protein phosphatase EYA2 (Homo sapiens), …; 360,000 compounds, 0.56% hits; in the data active = activity change below about -65%; inconclusive = mostly about -30% to -63%; note: % is set by controls: 0 for no effect and ±100 for the full control effect
Target sequence (O00167 whole entry, looked up): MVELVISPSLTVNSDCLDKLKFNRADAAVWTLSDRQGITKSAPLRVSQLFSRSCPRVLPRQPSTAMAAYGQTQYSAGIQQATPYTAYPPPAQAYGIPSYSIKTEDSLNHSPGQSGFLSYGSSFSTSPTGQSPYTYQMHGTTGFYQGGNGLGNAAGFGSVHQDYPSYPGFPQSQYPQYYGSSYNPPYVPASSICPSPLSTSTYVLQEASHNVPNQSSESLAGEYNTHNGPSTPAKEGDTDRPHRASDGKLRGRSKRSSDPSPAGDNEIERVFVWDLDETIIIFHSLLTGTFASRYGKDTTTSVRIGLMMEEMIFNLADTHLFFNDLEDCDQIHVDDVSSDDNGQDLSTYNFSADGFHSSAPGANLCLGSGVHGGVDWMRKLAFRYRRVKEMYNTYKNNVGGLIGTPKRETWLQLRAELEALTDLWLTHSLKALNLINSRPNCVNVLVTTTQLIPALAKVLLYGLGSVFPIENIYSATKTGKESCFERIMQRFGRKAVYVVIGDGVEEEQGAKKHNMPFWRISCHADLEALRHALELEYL
Target sequence (Q15475 whole entry, looked up): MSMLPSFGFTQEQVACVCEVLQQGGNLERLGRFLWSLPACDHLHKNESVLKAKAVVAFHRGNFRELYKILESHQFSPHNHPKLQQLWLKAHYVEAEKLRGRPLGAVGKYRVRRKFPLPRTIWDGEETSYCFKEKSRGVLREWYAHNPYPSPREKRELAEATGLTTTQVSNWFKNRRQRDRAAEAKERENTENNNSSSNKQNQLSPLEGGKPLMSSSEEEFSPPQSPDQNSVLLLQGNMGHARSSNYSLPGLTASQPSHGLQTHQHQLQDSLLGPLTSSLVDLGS
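GST-Six1 + His-Eya2 (5X stock: 250/500 nM); Tris pH 8.0, 300 mM NaCl, 0.05% BSA, 0.02% Tween 20; GSH donor/Ni acceptor beads; 1 h 37 °C dark; AlphaScreen readout.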
HP1b chromo inh: HTS for Inhibitors of HP1-beta Chromodomain Interactions with Methylated Histone Tails; Chromobox protein homolog 1 (Homo sapiens), P83916; AlphaScreen HP1-beta / biotin-H3K9me3 peptide binding; Potency, µM (titrated, usually from 114 µM), inactives show top-dose activity change, negative = inhibition, actives largely listed as inhibitors; 390,000 compounds, 0.56% hits; note: potency is the fitted concentration of half-maximal effect; nearly all actives have a fitted effect of over 70% in size
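Compound inhibition of the preformed complex between 50 nM HP1-beta and 50 nM biotinylated H3K9me3 peptide was read by AlphaScreen. Buffer was PBS pH 7.4 with 0.01% Tween-20. Incubations ran 30 min at room temperature, with 10 ug/mL donor/acceptor beads.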
* marks the source's active call; other numbers are inactive results; ? = inconclusive; / = no result given; ! = repeats disagree; [ ] = another dose, or the depositor's remark. Unless noted, calls come from the whole dose curve; as a rule, active = well fitted inhibition curve with a large enough effect; inconclusive = small, poorly fitted or top-dose-only effect; inactive = no such curve, though single readings can be large or run the other way.

SMILES	BAZ2B inh	CtBP-E1A blk	G9a block	JMJD2A Tudor inh	Six1-Eya2 blk	HP1b chromo inh
O=[N+]([O-])c1ccc(CN2CCSCC2)cc1	70.8µM*	0.0	25.1µM*	1.58µM*	-15.2	25.1µM*
COc1ccc2sc(-c3ccccc3OC)c(C#CCCO)c2c1	79.4µM*	3.6	-3.1%[0.501 µM]	-33.3%	0.8	42.2%
Clc1ccc(-c2csc(=Nc3cccnc3)n2CCCn2ccnc2)cc1Cl	11.2µM*	-12.3	11.2µM*	39.8µM*	-24.3	?
COc1cc(NC(=S)NCCCN2CCOCC2)cc(OC)c1OC	-8.4%	-5.4	0.9%	-9.1%	8.5	19.7%
CN(C)S(=O)(=O)c1ccc(Cl)c(C(=O)Nc2ccccc2[N+](=O)[O-])c1	-9.5%	-16.5	2.8%[59 µM]	-35.0%	1.0	-9.8%
CCOC(=O)C1(C(C)C)Oc2ccccc2C(c2ccc(OC)cc2)=C1C(=O)OC (centres undefined)	/	/	-8.4%[59 µM]	/	/	/
O=C(Nc1ccc(F)cc1F)c1cc(-c2ccccc2O)no1	-4.1%	/	-7.7%[59 µM]	-16.8%	/	20.4%
CC(C)Oc1ccc(CNC(=O)c2ccccc2NC(=O)c2nsc3ccccc23)cc1	10.4%	/	18.9%[59 µM]	-14.0%	/	17.9%[57 µM]
COc1ccccc1OC(C)C(=O)Nc1ccc2c(c1)OCCO2 (centres undefined)	-3.9%	-0.7	31.6µM*	-17.9%	1.7	-14.1%
CCc1ccc2nc(N3C(=O)C(O)=C(C(=O)c4ccco4)C3c3cccs3)sc2c1 (centres undefined)	50.1µM*	3.3	?	?	?	?
CCSc1ccccc1C(=O)NCc1cccnc1	-12.1%	-2.5	8.91µM*	-15.8%	1.6	20.6%
CCOC(=O)N1CCN(S(=O)(=O)c2ccc(C(=O)N(CCN(C)C)c3nc4ccc(CC)cc4s3)cc2)CC1	?	-7.8	50.1µM*	?	-2.1	-1.0%
O=C(Cn1cnc2sc(-c3ccccc3)cc2c1=O)NCc1ccco1	?	-1.3	12.6µM*	3.16µM*	-18.3	8.91µM*
CCOc1cc(C(C(=O)NCC2CCCO2)N(C(=O)Cn2nnc3ccccc32)c2ccc(OC)c(OC)c2)ccc1O (centres undefined)	-0.8%	-7.8	44.7µM*	13.4%	-4.9	21.3%
CCNc1ccc(S(=O)(=O)NCCN(C)C)cc1[N+](=O)[O-]	/	/	-4.4%	0.0%	3.0	9.2%
CCN(CC)c1ccc(/C=N/NC(=O)c2ccco2)c(O)c1	?	?	/	-33.8%	-65.2*	47.6%
COc1ccc(N2CCN(S(=O)(=O)c3ccc(F)c(C(=O)Nc4ccccc4Cl)c3)CC2)cc1	-1.7%	/	6.3%[59 µM]	-16.2%	/	-3.7%
Cc1cccc(NC(=O)CSc2nnc(CSc3nc(C)cc(C)n3)o2)c1	15.7%	-7.7	5.5%[59 µM]	-4.7%[57.1 µM]	-2.5	1.0%
CC1=C(C(N)=O)C(c2ccccc2Br)n2ncnc2N1 (centres undefined)	-1.2%	/	-39.2%[59 µM]	3.5%	/	26.3%[57 µM]
COc1cc2c(cc1OC)C(COc1cc(C)cc(C)c1)N(C(=O)C(C)(C)C)CC2 (centres undefined)	-26.1%	/	-33.6%[59 µM]	-31.5%	/	19.3%
COc1cc(NC(=O)CN2C(=O)COc3ccc(S(=O)(=O)NC4CCCC4)cc32)cc(OC)c1	17.4%	/	27.7%[59 µM]	-2.3%	/	42.2%
Cc1ccc(S(=O)(=O)N2CCN(c3cc(-c4cccs4)nc4ccccc34)CC2)cc1	/	/	/	-15.6%	/	-1.3%
CCOC(=O)c1sc2cc([N+](=O)[O-])cc(SCCO)c2c1N	-9.5%	-9.1	7.1%[59 µM]	-5.9%	-14.3	4.0%
O=C(NCCCN1CCN(c2cccc(Cl)c2)CC1)c1ccc2nc(Cc3ccccc3)oc2c1	?	/	?	?	/	-10.7%[57 µM]
COC1=C(Nc2ccc(OC)cc2)C(=O)c2ccccc2C1=O	8.91µM*	12.3	10µM*	20µM*	-75.3*	22.4µM*
SMILES	BAZ2B inh	CtBP-E1A blk	G9a block	JMJD2A Tudor inh	Six1-Eya2 blk	HP1b chromo inh
COc1ccccc1NC(=S)NC(=O)Cc1ccccc1	/	3.4	/	0.3%	-8.4	31.3%
Cc1cccc(C)c1-n1ncc(C(=O)Nc2ccc3c(c2)OCCO3)c1C1CCN(C(=O)OC(C)(C)C)CC1	-19.1%[57.1 µM]	/	-42.3%[59 µM]	?	/	-17.5%
Cc1ccc(N2CCN(CCCN3C(=O)C4CCCN4C3=O)CC2)cc1 (centres undefined)	?	1.2	8.91µM*	-21.3%	4.3	23.6%
Cn1cc(C(=O)NCCc2ccc(Cl)cc2)c(=O)c2cc(S(=O)(=O)N3CCCCC3)ccc21	/	/	8.4%[59 µM]	-9.3%	/	18.4%
CCN(CC)C(=O)C1CCCN(Cc2ccc(N(C)C)cc2)C1 (centres undefined)	31.6µM*	3.1	14.1µM*	44.7µM*	-2.9	?
COc1cc(NC(=O)C(NS(=O)(=O)c2ccc3c(c2)CCCC(=O)N3)C(C)C)cc(OC)c1 (centres undefined)	-6.3%	/	-3.0%[59 µM]	-13.3%	/	14.9%
O=C(Nc1ccc(N2CCCCC2)cc1)c1cncc(Br)c1	?	-13.2	79.4µM*	-22.9%	-13.4	5.2%
CSc1ccc(CCNC(=O)c2c(C)oc3ncn(C)c(=O)c23)cc1	1.4%[57.1 µM]	/	-3.0%[59 µM]	-11.7%	/	34.1%
COc1ccc(CCNC(=O)CCc2ccc(OC)cc2)cc1	-0.9%	4.4	29.3%	-18.3%	2.3	47.6%
COc1ccc(S(=O)(=O)N(C(C)=O)c2ccc(OC(C)=O)c3ccccc23)cc1[N+](=O)[O-]	4.0%	/	79.4µM*	-25.5%	-12.9	40.8%
CCOC(=O)c1c(C)c(-c2ccccc2)n(CC(=O)N2CCN(C)CC2)c1C	-7.0%	1.3	70.8µM*	-28.9%	-5.2	10.4%
CN(C)Cc1cc(O)c(CN(C)C)cc1O	22.4µM*	/	1.41µM*	0.794µM*	?	?
COc1cc2c(cc1OC)C1O[C@](CCCCN3C(=O)c4ccccc4C3=O)(C2)OC2=C1C(=O)c1ccccc1C2=O	-1.6%[22.9 µM]	/	/	/	/	/
Brc1ccc(C2=Nn3c(nnc3-c3cccnc3)SC2)s1	0.4%	-25.8	17.6%[12.7 µM]	50.1µM*	-22.0	34.1%
C#CCOCCOCCOCCNc1nc(N2CCN(C(=O)CCCCCCCCCCNC(=O)[C@H](CCCCN)n3cc(CCO)nn3)CC2)nc(N2CCN(C(=O)CCCCCCCCCCNC(=O)[C@H](CCCCN)n3cc(CCCC(=O)O)nn3)CC2)n1	-26.8%	-4.0	-7.3%[2.33 µM]	-34.8%	-0.3	15.0%
CCc1ccccc1Nc1nc2ccccc2c2nncn12	8.6%	/	24.8%[59 µM]	9.2%	/	57.8%
COc1ccc(CN2CCN(Cc3ccc4ccccc4c3)CC2)cc1OC	15.8µM*	-19.8	-1.3%[2.33 µM]	2.82µM*	?	25.1µM*
